The results in this text go back to PubChem BioAssay AID1347145 (National Center for Advancing Translational Sciences (NCATS), 2019).

Records with an inconclusive call do not appear. Where a call stands in place of a potency, no number is given. The source made the active and inactive calls. Calls come from the whole dose curve; as a rule, active = well fitted inhibition curve with a large enough effect; inconclusive = small, poorly fitted or top-dose-only effect; inactive = no such curve, though single readings can be large or run the other way.
Potency is the fitted concentration of half-maximal effect.

Sequence of N-terminal Xaa-Pro-Lys N-methyltransferase 1 (Homo sapiens) (Q9BV86 whole entry, looked up): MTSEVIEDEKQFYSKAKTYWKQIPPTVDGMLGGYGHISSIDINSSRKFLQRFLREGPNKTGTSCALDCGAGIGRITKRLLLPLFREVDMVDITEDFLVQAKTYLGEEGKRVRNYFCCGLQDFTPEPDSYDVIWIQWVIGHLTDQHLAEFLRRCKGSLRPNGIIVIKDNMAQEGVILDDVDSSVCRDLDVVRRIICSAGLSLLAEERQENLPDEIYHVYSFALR

The target of the assay is N-terminal Xaa-Pro-Lys N-methyltransferase 1 (Homo sapiens) (UniProt Q9BV86). As to the kind of experiment: qHTS Assay for Inhibitors of N-terminal methyltransferase 1 (NTMT1): MTaseGlo Assay Confirmatory Screen, Round 1. As to conditions: Recombinant NTMT1, MTase-Glo SAH luminescence; series mostly up to 57.1 µM. The method, boiled down:
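Luminescence from MTase-Glo conversion of SAH to ATP measured activity after a 30 min RT reaction with 1 µM SPKRIA substrate, 100 µM SAM and 125 nM enzyme. Normalization used no-enzyme and DMSO controls, followed by Hill fitting.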
Turning to `Nc1ncnc2c1ncn2[C@H]1O[C@@H](CNS(=O)(=O)NC(=O)c2cccc(-c3noc(-c4ccccc4F)n3)c2)[C@H](O)[C@@H]1O`, the Potency was 1930 nM (active).

As to `COc1cc2c(NC3CCN(C)CC3)nc(N3CCCCC3)nc2cc1OCCOCCN1CCCC1`, the Potency result is “inactive”.

As for `Nc1ncnc2c1ncn2[C@@H]1O[C@H](CSCC[C@H](N)C(=O)O)[C@@H](O)[C@H]1O`, the Potency entry was “inactive”.

For the compound `COc1cc2c(NC3CCN(C(C)C)CC3)nc(N3CCC(F)(F)CC3)nc2cc1OCCCN1CCCC1`, the Potency result is “inactive”.

Take `COc1cc2nc(Nc3ccccc3)nc(NC3CC3)c2cc1OC`: the Potency result is “inactive”.

Consider `Nc1ncnc2c1ncn2[C@@H]1O[C@H](COP(=O)(O)OP(=O)(O)OP(=O)(O)OP(=O)(O)OC[C@@H]2O[C@H](n3cnc4c(N)ncnc43)[C@@H](O)[C@H]2O)[C@@H](O)[C@H]1O`, for which the Potency result is “inactive”.

`CCCCC#Cc1nc(NC)c2ncn([C@@H]3O[C@H](CO)[C@@H](O)C3O)c2n1` (some centres undefined): the Potency result is “inactive”.

With `COC1C(O)C(CO)OC1n1cnc2c(NC3CCCCC3)ncnc21` (centres undefined), the Potency result was “inactive”.

With `COc1cc2c(NC3CCN(C(C)C)CC3)nc(N3CCCN(C)CC3)nc2cc1OCCCN1CCCC1`, the Potency entry is “inactive”.

With `Nc1ncnc2c1[nH]c(=O)n2C1CC(O)C(CO)O1` (centres undefined), the Potency result was “inactive”.

`OC[C@@H]1O[C@@H](n2cnc3c(NCc4ccco4)ncnc32)[C@H](O)[C@H]1O`: the Potency result is “inactive”.

In the case of `Nc1ncnc2c1ncn2C1C[C@H](O)[C@@H](CO)O1` (some centres undefined), the Potency result was “inactive”.

For the compound `Cn1cnc2c(ncn2[C@@H]2O[C@H](CO)[C@@H](O)[C@H]2O)c1=N`, the Potency result was “inactive”.

For the compound `C[S+](CC[C@H](N)C(=O)O)C[C@H]1O[C@@H](n2cnc3c(N)ncnc32)[C@H](O)[C@@H]1O` (some centres undefined), the Potency entry was “inactive”.
